Screens (PubChem BioAssay)
Sampled rows, rich in hits. Any-hit rate of the full collection: about 3.4%.
Mcl1 Noxa PPI: disrupts binding of human Mcl-1 to Noxa peptide. Q07820. TR-FRET Mcl-1/Noxa peptide binding, 2 h. inhibition, % at 21.7 µM. 220,000 compounds, 1.5% hits;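 active = compounds that cut the protein-peptide binding signal by more than 50% relative to plate controls in a single-dose test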;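 note: His-tagged Mcl-1 with rhodamine Noxa BH3 peptide and terbium anti-His antibody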
Target sequence (Q07820 whole entry, looked up): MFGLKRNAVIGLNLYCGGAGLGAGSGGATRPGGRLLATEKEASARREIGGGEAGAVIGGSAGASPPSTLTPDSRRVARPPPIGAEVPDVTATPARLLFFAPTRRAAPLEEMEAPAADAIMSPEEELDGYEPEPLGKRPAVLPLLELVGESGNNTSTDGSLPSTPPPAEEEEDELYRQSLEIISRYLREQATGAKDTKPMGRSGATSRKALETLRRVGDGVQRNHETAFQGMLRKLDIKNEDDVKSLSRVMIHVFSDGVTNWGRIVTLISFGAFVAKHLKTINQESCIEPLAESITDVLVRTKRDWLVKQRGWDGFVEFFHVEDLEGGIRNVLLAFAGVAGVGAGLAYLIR
14-3-3 Bad inh: disrupts binding of bovine 14-3-3 zeta to phospho-Bad peptide; TR-FRET 14-3-3zeta/Dy647-pBad peptide displacement, 1 h; inhibition, % at 21.7 µM; 220,000 compounds, 0.71% hits; P63103; AID 781;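 active = inhibition above about 70%, limit read from the data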
Target sequence (P63103 whole entry, looked up): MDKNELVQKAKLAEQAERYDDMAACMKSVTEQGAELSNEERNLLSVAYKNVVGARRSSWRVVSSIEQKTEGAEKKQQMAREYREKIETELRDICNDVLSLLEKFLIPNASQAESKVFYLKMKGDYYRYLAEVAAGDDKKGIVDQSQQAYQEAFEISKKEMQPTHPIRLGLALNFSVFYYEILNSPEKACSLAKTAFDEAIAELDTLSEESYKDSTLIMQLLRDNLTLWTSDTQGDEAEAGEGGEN
NCF1 inh: p47phox (human) inhibition. P14598. p47phox/p22phox peptide binding, fluorescence polarization, 2 h. inhibition, % at 24.7 µM. 220,000 compounds, 0.53% hits. AID 1274;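 active = inhibition above about 30%, limit read from the data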
m-calpain inh: blocks pig calpain II enzyme activity. AID 1236. inhibition, % at 16 µM. 220,000 compounds, 0.37% hits. purified calpain II, fluorogenic peptide substrate, 30 min;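 active = inhibition above about 50%, limit read from the data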
Mcl-1 Bim block: inhibitors of Bim-Mcl-1 interaction, human; Q07820; Bead-based flow cytometry, Bim peptide-Mcl-1 binding; inhibition, % at 10 µM; 190,000 compounds, 0.1% hits; AID 1009; in the data active = inhibition above about 40%
Mcl1 Bid PPI: disrupts binding of human Mcl-1 to Bid peptide; Q07820; TR-FRET Mcl-1/Bid-Dy647 peptide binding, 1536-well; inhibition, % at 21.7 µM; 220,000 compounds, 0.97% hits; AID 1021;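 active = compounds that cut the binding signal by more than half at the single screening dose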;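 note: His-tagged Mcl-1 with europium anti-His antibody binding Bid BH3 peptide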
A number is an active result.

`Cc1cccc2cc3c(N)c(C#N)sc3nc12` gave Mcl1 Noxa PPI inactive, 14-3-3 Bad inh inactive, NCF1 inh inactive, m-calpain inh inactive, Mcl-1 Bim block inactive and Mcl1 Bid PPI inactive.
`Cc1ccccc1CNC(=O)CN(c1cccc([N+](=O)[O-])c1)S(C)(=O)=O` gave Mcl1 Noxa PPI inactive, 14-3-3 Bad inh inactive, NCF1 inh inactive, m-calpain inh inactive, Mcl-1 Bim block inactive and Mcl1 Bid PPI inactive.
For O=C(NC(Cc1ccccc1)C(=O)O)c1ccc(S(=O)(=O)N2CCCC2)cc1 (stereo unspecified) the results were Mcl1 Noxa PPI inactive, 14-3-3 Bad inh inactive, NCF1 inh inactive, m-calpain inh inactive, Mcl-1 Bim block inactive and Mcl1 Bid PPI inactive.
Screening Cn1c(=O)c2ncn(CC(=O)Nc3cccc(-c4nc5ccccc5s4)c3)c2n(C)c1=O returned Mcl1 Noxa PPI 63.5, 14-3-3 Bad inh inactive, NCF1 inh inactive, m-calpain inh inactive, Mcl-1 Bim block inactive and Mcl1 Bid PPI inactive.
`CN1CCN(c2cc(-c3ccccc3)nc3cc(-c4ccc(F)cc4)nn23)CC1` gave Mcl1 Noxa PPI 52, 14-3-3 Bad inh inactive, NCF1 inh inactive, m-calpain inh inactive, Mcl-1 Bim block inactive and Mcl1 Bid PPI inactive.
Screening O=C(NCCN1C(=O)S/C(=C\c2ccc(Cl)c(Cl)c2)C1=O)c1cnccn1 returned Mcl1 Noxa PPI 58, 14-3-3 Bad inh inactive, NCF1 inh inactive, m-calpain inh inactive, Mcl-1 Bim block inactive and Mcl1 Bid PPI inactive.
Cc1c(C(=O)NC(C(C)C)C(C)C)cccc1[N+](=O)[O-] was read as Mcl1 Noxa PPI inactive, 14-3-3 Bad inh inactive, NCF1 inh inactive, m-calpain inh inactive, Mcl-1 Bim block inactive and Mcl1 Bid PPI inactive.
Screening O=C(Cc1cccs1)Nc1nnc(SCC(=O)NC2CCCCC2)s1 returned Mcl1 Noxa PPI inactive, 14-3-3 Bad inh inactive, NCF1 inh inactive, m-calpain inh inactive, Mcl-1 Bim block inactive and Mcl1 Bid PPI inactive.
Screening CSc1ccccc1NC(=O)CNCCCN1CCOCC1 returned Mcl1 Noxa PPI inactive, 14-3-3 Bad inh inactive, NCF1 inh inactive, m-calpain inh inactive and Mcl1 Bid PPI 89.1.
`CC(C)(C)c1ccc(C(=O)Nc2ccc(CN3CCS(=O)(=O)CC3)cc2)cc1` gave Mcl1 Noxa PPI inactive, 14-3-3 Bad inh inactive, NCF1 inh inactive, m-calpain inh inactive and Mcl1 Bid PPI inactive.
For O=C(COc1ccccc1[N+](=O)[O-])Nc1ccc2c(c1)OCO2 the results were Mcl1 Noxa PPI inactive, 14-3-3 Bad inh inactive, NCF1 inh inactive, m-calpain inh inactive, Mcl-1 Bim block inactive and Mcl1 Bid PPI inactive.
For N=c1c(C(=O)NCc2ccc(F)cc2)cc2c(=O)n3ccccc3nc2n1Cc1cccnc1 the results were Mcl1 Noxa PPI 75, 14-3-3 Bad inh inactive, NCF1 inh inactive, m-calpain inh inactive, Mcl-1 Bim block inactive and Mcl1 Bid PPI inactive.
`CS(=O)(=O)c1ccc(C(=O)NCCN2C(=O)S/C(=C\c3cccnc3)C2=O)cc1[N+](=O)[O-]` gave Mcl1 Noxa PPI 81, 14-3-3 Bad inh inactive, NCF1 inh inactive, m-calpain inh inactive, Mcl-1 Bim block inactive and Mcl1 Bid PPI inactive.
CC(=O)c1cccc(S(=O)(=O)N(C)C2CCN(C)CC2)c1 was read as Mcl1 Noxa PPI inactive, 14-3-3 Bad inh inactive, NCF1 inh inactive, m-calpain inh inactive, Mcl-1 Bim block inactive and Mcl1 Bid PPI inactive.
Screening O=C(NCC1CCCO1)c1cc([N+](=O)[O-])ccc1Cl (stereo unspecified) returned Mcl1 Noxa PPI inactive, 14-3-3 Bad inh inactive, NCF1 inh inactive, m-calpain inh inactive, Mcl-1 Bim block inactive and Mcl1 Bid PPI 94.
`O=C(O)CC(NC(=O)Cc1ccccc1)c1cc([N+](=O)[O-])ccc1Cl` (stereo unspecified) gave Mcl1 Noxa PPI inactive, 14-3-3 Bad inh inactive, NCF1 inh inactive, m-calpain inh inactive, Mcl-1 Bim block inactive and Mcl1 Bid PPI inactive.
CC(C)c1onc(C(=O)Nc2cccnc2Cl)c1[N+](=O)[O-] was read as Mcl1 Noxa PPI inactive, 14-3-3 Bad inh inactive, NCF1 inh inactive, m-calpain inh 55.7, Mcl-1 Bim block inactive and Mcl1 Bid PPI inactive.
`C=CCn1c(=NC(=O)c2ccco2)sc2cc(C(=O)OCC)ccc21` gave Mcl1 Noxa PPI inactive, 14-3-3 Bad inh inactive, NCF1 inh inactive, m-calpain inh inactive, Mcl-1 Bim block inactive and Mcl1 Bid PPI 50.9.
`O=[N+]([O-])c1ccc(Nc2ccc(Cl)cc2)nc1` gave Mcl1 Noxa PPI inactive, 14-3-3 Bad inh inactive, NCF1 inh inactive, m-calpain inh inactive, Mcl-1 Bim block inactive and Mcl1 Bid PPI inactive.
O=C(COc1ccccc1[N+](=O)[O-])N/N=C/c1ccc(O)c([N+](=O)[O-])c1 was read as Mcl1 Noxa PPI inactive, 14-3-3 Bad inh inactive, NCF1 inh inactive, m-calpain inh inactive, Mcl-1 Bim block inactive and Mcl1 Bid PPI inactive.
`Cc1cccc(N2CCN(C(=O)c3cc(C)oc3C)CC2C)c1` (stereo unspecified) gave Mcl1 Noxa PPI inactive, 14-3-3 Bad inh inactive, NCF1 inh inactive, m-calpain inh inactive, Mcl-1 Bim block inactive and Mcl1 Bid PPI inactive.
For CCOC(=O)C1CCN(C(=O)Nc2ccc(OC(F)(F)F)cc2)CC1 the results were Mcl1 Noxa PPI inactive, 14-3-3 Bad inh inactive, NCF1 inh inactive, m-calpain inh inactive and Mcl1 Bid PPI inactive.
For Cc1ccc(NC(=S)Nc2ccc3nc(-c4ccccn4)c(-c4ccccn4)nc3c2)cc1C the results were Mcl1 Noxa PPI inactive, 14-3-3 Bad inh inactive, NCF1 inh 112, m-calpain inh inactive, Mcl-1 Bim block inactive and Mcl1 Bid PPI inactive.
Screening COC(=O)c1ccccc1NC(=O)c1cc(-c2ccc(O)cc2)on1 returned Mcl1 Noxa PPI 68, 14-3-3 Bad inh inactive, NCF1 inh inactive, m-calpain inh inactive, Mcl-1 Bim block inactive and Mcl1 Bid PPI inactive.
`O=C(NCc1ccc2c(c1)OCO2)c1cc(=O)[nH]c2ccccc12` gave Mcl1 Noxa PPI inactive, 14-3-3 Bad inh inactive, NCF1 inh inactive, m-calpain inh inactive and Mcl1 Bid PPI inactive.
For Cc1ccc(S(=O)(=O)N2CCCC2C(=O)O)cc1 (stereo unspecified) the results were Mcl1 Noxa PPI inactive, 14-3-3 Bad inh inactive, NCF1 inh inactive, m-calpain inh inactive, Mcl-1 Bim block inactive and Mcl1 Bid PPI inactive.
Screening COc1ccc(-c2csc(Nc3ccccc3)n2)cc1 returned Mcl1 Noxa PPI 83, 14-3-3 Bad inh inactive, NCF1 inh inactive, m-calpain inh inactive, Mcl-1 Bim block inactive and Mcl1 Bid PPI inactive.
CCCCN(Cc1cc2ccccc2[nH]c1=O)S(C)(=O)=O was read as Mcl1 Noxa PPI inactive, 14-3-3 Bad inh inactive, NCF1 inh inactive, m-calpain inh inactive, Mcl-1 Bim block inactive and Mcl1 Bid PPI 98.
For Brc1cccc2sc(N3CCN(c4ccccc4)CC3)nc12 the results were Mcl1 Noxa PPI inactive, 14-3-3 Bad inh 87.1, NCF1 inh inactive, m-calpain inh inactive, Mcl-1 Bim block inactive and Mcl1 Bid PPI inactive.
For O=C(CSc1nc2ccccc2c2nc3ccccc3n12)NCc1ccco1 the results were Mcl1 Noxa PPI inactive, 14-3-3 Bad inh inactive, NCF1 inh inactive, m-calpain inh inactive, Mcl-1 Bim block inactive and Mcl1 Bid PPI 86.
